Source: PubChem BioAssay (EPA / NIEHS)
Results filed as inconclusive are left out. Active and inactive are the calls of the source. The calls were made as follows: active = hit-call score of the fitted dose curve at least 0.9, where 1 is the maximum; inconclusive = response in the unintended direction; inactive = score below 0.9.

target: Bile acid receptor (Homo sapiens) (UniProt Q96RI1); test: ATG_FXR_TRANS: Attagene TRANS-FACTORIAL HepG2 Assay for Farnesoid X Receptor (FXR) (AID 2282979); conditions: HepG2 Attagene TRANS FXR-GAL4 reporter transcription;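 also: hits raise reporter mRNA above DMSO so AC50 marks FXR activation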
Procedure: ATG_TRANS is a cell-based, multiplexed-readout assay that uses HepG2, a human liver cell line, with measurements taken at 24 hours after chemical dosing in a 24-well plate.ATG_FXR_TRANS is one of 30 assay component(s) measured or calculated from the ATG_TRANS assay. It is designed to make measurements of mRNA induction, a form of inducible reporter, as detected with fluorescence intensity signals by Reverse transcription polymerase chain reaction (RT-PCR) and Capillary electrophoresis technology.Data from the assay component ATG_FXR_TRANS was analyzed into 1 assay endpoint. This assay endpoint, ATG_FXR_TRANS, was analyzed in the positive analysis fitting direction relative to DMSO as the negative control and baseline of activity. Using a type of inducible reporter, measures of mRNA for gain-of-signal activity can be used to understand the reporter gene at the transcription factor-level as they relate to the gene NR1H4. Furthermore, this assay endpoint can be referred to as a primary readout, because this assay has produced multiple assay endpoints where this one serves a reporter gene function. To generalize the intended target to other relatable targets, this assay endpoint is annotated to the nuclear receptor intended target family, where the subfamily is non-steroidal.
Human liver HepG2 cells are transiently transfected with multiple reporter transcription units (MRTUs) in 6-well plates using FuGene 6 reagent (Roche; 3 ml FuGene/1 mg DNA). The MRTU constructs are regulated by a cis-regulating element (promoter). […] A major difference between the CIS and TRANS system is that in CIS activities of endogenous TFs are measured, whereas the TRANS assay evaluates changes in activities of exogenous, chimeric NR-Gal4 proteins. […] At the end of 24 hour incubation, total RNA was isolated using TriZol reagent (Invitrogen). The isolated RNA is then reverse-transcribed using oligo(dT) primer and Mo-MLV reverse transcriptase (Invitrogen) with DNAse I (Ambion) treatment for 30 min. The one-tenth of the produced cDNA was amplified by PCR using Taq DNA polymerase (Invitrogen) and two reporter sequence-specific primers. The PCR products were fluorescently labeled by primer extension with 6-arboxyfluorescein (6-FAM) 5'-labeled reporter sequence-specific primer (2 min at 95 C, 20 s at 68 C and 10 min at 72 C) and these products were digested with 5U of HpaI (New England Biolabs) for 2h at 37 C. The fragments were purified using Qiaquick PCR columns (Qiagen), analyzed on an ABI 3130xL genetic analyzer (Applied Biosystems) with peak positions identified by using a set of X-rhodamine (ROX)-labeled MapMarker1000 molecular weight standards (BioVentures). The raw capillary electrophoresis data was processed using Attagraph software (Attagene).

Chain of Bile acid receptor (Homo sapiens) (Q96RI1 whole entry, looked up, the tested form may be a part): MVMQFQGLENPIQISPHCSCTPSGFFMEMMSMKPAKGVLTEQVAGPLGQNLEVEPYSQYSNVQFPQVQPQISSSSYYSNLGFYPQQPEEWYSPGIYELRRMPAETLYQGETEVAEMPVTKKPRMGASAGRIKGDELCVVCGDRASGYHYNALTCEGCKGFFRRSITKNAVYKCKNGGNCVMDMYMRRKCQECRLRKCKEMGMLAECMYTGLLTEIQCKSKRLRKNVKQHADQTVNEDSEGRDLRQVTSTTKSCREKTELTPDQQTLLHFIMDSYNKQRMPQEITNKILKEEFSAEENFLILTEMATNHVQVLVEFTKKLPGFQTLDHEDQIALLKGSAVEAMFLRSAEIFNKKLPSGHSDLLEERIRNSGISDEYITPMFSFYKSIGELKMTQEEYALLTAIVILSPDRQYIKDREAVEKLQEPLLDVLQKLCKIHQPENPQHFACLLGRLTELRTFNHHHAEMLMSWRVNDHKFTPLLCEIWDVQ

Compound | outcome | AC50
O=P(O)(Oc1ccccc1)Oc1ccccc1 | inactive | –
Nc1ccc(-c2ccc(N)c(N)c2)cc1N | inactive | –
CCCOC(=O)c1ccccc1C(=O)OCCC | inactive | –
COc1ccc(CO)cc1 | inactive | –
O=c1[nH]c(Cl)c(Cl)cc1Cl | inactive | –
CCC(C)c1cc(C(C)(C)C)cc(-n2nc3ccccc3n2)c1O (stereo not given) | inactive | –
c1ccc(Nc2ccc3ccccc3c2)cc1 | inactive | –
CCCCOP(=O)(O)OCCCC | inactive | –
CC1(C)CC(=O)CC(C)(C)N1[O] | inactive | –
COCC(=O)N(c1c(C)cccc1C)N1CCOC1=O | inactive | –
CC(C)COP(=O)(OCC(C)C)OCC(C)C | inactive | –
O=C1C(Cl)=C(Cl)C(=O)C(Cl)=C1Cl | inactive | –
CN1C[C@H](C(=O)N[C@]2(C)O[C@@]3(O)[C@@H]4CCCN4C(=O)[C@H](Cc4ccccc4)N3C2=O)C=C2c3cccc4[nH]cc(c34)C[C@H]21 | inactive | –
O=C1Nc2ccc(Cl)cc2C(c2ccccc2)=NC1O (stereo not given) | inactive | –
CC(O)CN(CC(C)O)CC(C)O (stereo not given) | inactive | –
C=COCCCl | inactive | –
O=C(NC(=O)c1c(F)cccc1F)Nc1ccc(Oc2ccc(C(F)(F)F)cc2Cl)cc1F | inactive | –
C=CC(=O)OC | inactive | –
CCCC=NO | inactive | –
CCCCCc1cc(O)cc(O)c1 | inactive | –

Compound | outcome | AC50
ClC1=C(Cl)[C@]2(Cl)[C@@H]3[C@@H](Cl)[C@H](Cl)C[C@@H]3[C@@]1(Cl)C2(Cl)Cl | inactive | –
CC(=O)c1cc2c(cc1C)C(C)(C)C(C)CC2(C)C (stereo not given) | inactive | –
O=C(CCN1CC1)OCC(CO)(COC(=O)CCN1CC1)COC(=O)CCN1CC1 | inactive | –
CC(C)CCCCCCCOC(=O)c1ccccc1C(=O)OCCCCCCCC(C)C | inactive | –
C[C@]12CC[C@H](O)C[C@H]1CC[C@@H]1[C@@H]2C[C@@H](O)[C@]2(C)[C@@H](C3=CC(=O)OC3)CC[C@]12O | inactive | –
c1ccc2c(c1)CCCC2 | inactive | –
CC1OC(C)OC(C)O1 (stereo not given) | inactive | –
CCOP(=O)(OCC)Oc1ccc([N+](=O)[O-])cc1 | inactive | –
CC(C)C(=O)Cl | inactive | –
CC(C)(C)C(O)C(Oc1ccc(-c2ccccc2)cc1)n1cncn1 (stereo not given) | inactive | –
CCC(Br)(CC)C(=O)NC(N)=O | inactive | –
O=[N+]([O-])c1cc(C(F)(F)F)c(Cl)c([N+](=O)[O-])c1Cl | – | 53.3 µM (active)
CN(N=O)c1ccccc1 | inactive | –
CNC(=N[N+](=O)[O-])NCC1CCOC1 (stereo not given) | inactive | –
COc1cc(OC)nc(Oc2cccc(Oc3nc(OC)cc(OC)n3)c2C(=O)O)n1 | inactive | –
O=C(O)C(Br)Br | inactive | –
Clc1ccc(-c2ccccc2)cc1 | inactive | –
CC(Cc1ccc(C(C)(C)C)cc1)CN1C[C@@H](C)O[C@@H](C)C1 (stereo not given in full) | inactive | –
CCCCCCCCCCCC#N | inactive | –
N#CC(c1ccccc1)c1ccccc1 | inactive | –
